Inhibition data for 33 molecules are collected here from ChEMBL document CHEMBL3433997, “St. Jude Leishmania screening dataset” (2016).

Assay type in all cases: functional
For assay [1], the target named is Solute carrier family 2, facilitated glucose transporter member 1 (Homo sapiens) (UniProt P11166). Nature of the assay: ST_JUDE_LEISH: Cytotoxicity at 2uM final concentration against transgenic Leishmania Mexicana promastigotes LmGLUT1 that are glucose transport deficient and complemented with the human glucose transporter GLUT1. Activity is measured by DNA content using SYBR green in vitro.

Assay [2] concerns the target Hexose transporter 1 (Plasmodium falciparum) (UniProt O97467). Nature of the assay: ST_JUDE_LEISH: Cytotoxicity at 2uM final concentration against transgenic Leishmania Mexicana promastigotes LmPfHT that are glucose transport deficient and complemented with the Plasmodium falciparum hexose transporter. Activity is measured by DNA content using SYBR green in vitro.
Assay [3] deals with Glucose transporter (Leishmania mexicana) (UniProt O61059). Nature of the assay: ST_JUDE_LEISH: Cytotoxicity at 2uM final concentration against transgenic Leishmania Mexicana promastigotes LmGT2 that are glucose transport deficient and complemented with the L. Mexicana glucose transporter 2. Activity is measured by DNA content using SYBR green in vitro.

By inhibition is commonly meant the change of the read-out against control, counted positive when it falls.

Sequence of Solute carrier family 2, facilitated glucose transporter member 1 (Homo sapiens) (P11166 whole entry): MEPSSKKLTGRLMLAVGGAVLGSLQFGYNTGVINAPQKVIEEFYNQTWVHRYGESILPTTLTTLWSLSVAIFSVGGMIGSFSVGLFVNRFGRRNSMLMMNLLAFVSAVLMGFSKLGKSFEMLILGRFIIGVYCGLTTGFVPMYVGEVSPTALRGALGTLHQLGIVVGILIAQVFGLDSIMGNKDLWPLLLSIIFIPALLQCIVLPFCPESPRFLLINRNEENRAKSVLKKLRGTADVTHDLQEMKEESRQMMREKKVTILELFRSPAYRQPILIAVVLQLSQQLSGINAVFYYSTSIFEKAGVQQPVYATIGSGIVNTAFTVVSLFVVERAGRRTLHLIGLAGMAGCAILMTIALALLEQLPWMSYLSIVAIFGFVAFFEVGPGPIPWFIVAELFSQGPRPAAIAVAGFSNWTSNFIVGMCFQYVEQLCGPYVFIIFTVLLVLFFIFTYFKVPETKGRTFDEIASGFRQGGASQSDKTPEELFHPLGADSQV

Consider `Cc1cccc2nc(-c3ccc(-c4ccc(CN5CCC(N)C5)cc4)s3)[nH]c12` (centres undefined), for which the inhibition is -3.3% in assay [1], 0.94% in assay [2] and -2.11% in assay [3].
For `COc1c(Br)cc(Br)cc1-c1ccc(CN2C3CCCC2CCC3)[nH]1` the same measures were 4.44%, 7.84% and 2.48%.
For `NC(=O)c1ccccc1Nc1nc(Nc2cccc(N3CCN(CCO)CC3)c2)ncc1Cl` the same measures were 64%, 67.3% and 57.8%.
For `O=C(Nc1ccc(Cl)c(Cl)c1)Nc1ccc2nccc(N3CCN(Cc4ccccc4)CC3)c2c1` the same measures were 3.7%, 0.94% and 3.64%.
Take `Cc1cccc(C)c1OC(=O)CSc1nnc(-c2ccccc2O)o1`: the inhibition in assay [1] was 1.32%; in assay [2] it was 2.43%; in assay [3] it was 1.28%.
For `CCCCCCCCCC(=O)NCC1CC(Br)=NO1` (centres undefined) the same measures were -2%, -0.61% and -1.46%.
For `COc1ccc(NC(=O)[C@H](CC(C)C)Nc2cc(C)nc(NCCc3ccccc3OC)n2)cc1`, in that order: 1.28%, 2.79% and 0.24%.
For `C=CCN(C(=O)c1ccc(Cl)c([N+](=O)[O-])c1)c1nc(-c2ccccc2)cs1` the same measures were 10.6%, 9.45% and 7.89%.
In the case of `COc1ccc(C(C(=O)NC2CCN(C[C@H](O)c3ccnc4ccc(OC)cc34)CC2)N2CCc3ccccc3C2)cc1` (some centres undefined), the inhibition came to 2.66% in assay [1], 2.33% in assay [2] and 2.69% in assay [3].
Take `O=C(NCCc1ccccc1)N(Cc1ccccc1-c1ccc(CNC2CCCC2)cc1)C1CCN(Cc2ccccc2)CC1`: the inhibition in assay [1] was 7.74%; in assay [2] it was 7.15%; in assay [3] it was 5.58%.
For `O=C(CSc1ccccn1)Nc1c(F)cccc1F` the same measures were 3.81%, 3.5% and 2.68%.
For `N=C1N=C(N)NC2(CCCCC2)N1OCCCOc1cccc2ccccc12`, in that order: 54.1%, 60% and 37.9%.
As to `CCCCCCn1c(Sc2ccc(C#N)c([N+](=O)[O-])c2)nnc1-c1ccc(N(C)C)cc1`, the inhibition is 17.6% in assay [1], 16.1% in assay [2] and 15.3% in assay [3].
With `COC(=O)C(=O)c1c(-c2ccccc2)c(-c2ccc(OC)c(OC)c2)c2c3cc(OC)c(OC)cc3ccn12`, the inhibition was 13.2% in assay [1], 10.2% in assay [2] and 8.49% in assay [3].
For `COc1cc(C(=O)NC2CCN(Cc3ccccc3)CC2)ccc1-c1nc2c(Cl)cc(C(F)(F)F)cc2[nH]1` the same measures were 5.51%, 3.32% and 3.49%.
On to `COc1cccc2cc(C(=O)N[C@@H](CC(C)C)C(=O)N[C@H](C=NN3CCOC3=O)Cc3ccccc3)oc12`, for which the inhibition in assay [1] is -0.71%; in assay [2] it was 0.23%; in assay [3], -0.91%.
For `N#Cc1cccc(-c2cccc(C(=O)NC3CCC(CCN4CCc5ccc(C#N)cc5CC4)CC3)c2)c1` (centres undefined), in that order: 10.8%, 8.62% and 11.2%.
For `CC(=O)c1ccc(-c2ccccc2)s1` the same measures were 2.16%, 3.72% and 1.61%.
For `CCN(CC)CCN(Cc1ccc(-c2ccc(C(F)(F)F)cc2)cc1)C(=O)Cn1c(CCc2cccc(F)c2F)nc(=O)c2ccc(C)cc21` the same measures were 0.88%, 1.15% and 0.22%.
`COc1ccccc1-c1nc2c(ccc3nc(N)nc(N)c32)[nH]1`: the inhibition in assay [1] turned out to be 49.5%; in assay [2], 58.8%; in assay [3] it was 4.58%.
For `COc1cccc(CCc2c(CCNCCCCCCNCCc3ccccc3)ccc(OC)c2OC)c1`, in that order: 93%, 102% and 106%.
For `O=C(/C=C/c1ccc(Br)cc1)NCCCCCN1CCC(c2c[nH]c3ccccc23)CC1`, in that order: 25.2%, 17.3% and 12.7%.
For `Cc1ccc(O)cc1Nc1ccnc2ccc(C(C)(C)C)cc12` the same measures were -2.04%, -2.63% and -2.07%.
For the molecule `O=C(/C=C/c1ccc(Cl)c(Cl)c1)NCCCCCCN1CCCN(C(=O)Nc2cccc(Cl)c2)CC1`, the inhibition was -1.03% in assay [1], 0.08% in assay [2] and -2.92% in assay [3].
Regarding `O=C(Nc1ccc(O)c(-c2nc3ccccc3[nH]2)c1)c1ccc([N+](=O)[O-])cc1`, the inhibition in assay [1] is -2.13%; in assay [2], -0.21%; in assay [3], 1.31%.
Regarding `CCCCCCN1CCC(CNCc2cccc(Cl)c2)CC1`, the inhibition is 1.66% in assay [1], 2.08% in assay [2] and 1.97% in assay [3].
With `CN(C)CCCOc1ccc(CN2CC[C@H](NC(=O)c3ccc(Cl)c(Cl)c3)C2)c2ccccc12`, the inhibition in assay [1] is -0.55%; in assay [2], 1.01%; in assay [3], 0.71%.
For `COc1ccc(CNCCc2cccs2)cc1-c1ccc(S(=O)(=O)NCCN2CCCC2)s1`, in that order: 4.99%, 5.45% and 4.66%.
Turning to `c1cn(-c2ccc(CNc3nccc(Nc4ccc(OCCN5CCOCC5)cc4)n3)cc2)cn1`, the inhibition in assay [1] was -0.35%; in assay [2] it was -0.43%; in assay [3] it was 0.98%.
For `Cc1nc(-c2cccc(Nc3nccc(NCC(O)c4cccc(F)c4)n3)c2)cs1` (centres undefined) the same measures were -0.89%, -0.36% and -3.57%.
With `Cc1ccc(CN2CCN(Cc3cccc(NC(=O)c4ccc5ccccc5c4)c3)CC2)cc1C`, the inhibition was 1.24% in assay [1], 1.87% in assay [2] and 4.04% in assay [3].
Regarding `COc1ccc(NC(=O)CCNc2cc(C)nc(Nc3ccccc3)n2)cc1`, the inhibition in assay [1] came out at 5.84%; in assay [2], 5.64%; in assay [3], 5.8%.
For `CC(O)C1CCCCN1C(=O)c1cccc(-c2ccc(-c3nc4cc(C(F)(F)F)ccc4[nH]3)cc2)c1` (centres undefined) the same measures were 0.8%, 0.3% and 1%.
